The full data set covers some 7,900 targets. This sample favours those with a hit. About 0.6% of all pairs of compound and target were hits. Values without a mark were called inactive.

The results in this text go back to the supplement of paper PMC10849652.

UniProt Q02790, sequence (Q02790 whole entry, looked up): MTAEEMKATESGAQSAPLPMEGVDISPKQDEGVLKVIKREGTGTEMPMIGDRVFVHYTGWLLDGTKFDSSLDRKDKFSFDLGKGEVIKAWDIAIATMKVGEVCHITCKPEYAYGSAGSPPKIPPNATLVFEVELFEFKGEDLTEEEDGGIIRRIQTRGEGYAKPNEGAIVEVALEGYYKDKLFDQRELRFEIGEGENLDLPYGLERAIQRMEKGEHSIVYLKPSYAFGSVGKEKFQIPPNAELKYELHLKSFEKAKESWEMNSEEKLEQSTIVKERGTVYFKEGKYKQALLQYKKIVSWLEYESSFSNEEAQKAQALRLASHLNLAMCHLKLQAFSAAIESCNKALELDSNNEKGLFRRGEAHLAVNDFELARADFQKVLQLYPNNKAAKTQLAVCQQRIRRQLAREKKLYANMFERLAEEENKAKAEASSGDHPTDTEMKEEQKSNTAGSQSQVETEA
UniProt Q9BTY2, sequence (Q9BTY2 whole entry, looked up): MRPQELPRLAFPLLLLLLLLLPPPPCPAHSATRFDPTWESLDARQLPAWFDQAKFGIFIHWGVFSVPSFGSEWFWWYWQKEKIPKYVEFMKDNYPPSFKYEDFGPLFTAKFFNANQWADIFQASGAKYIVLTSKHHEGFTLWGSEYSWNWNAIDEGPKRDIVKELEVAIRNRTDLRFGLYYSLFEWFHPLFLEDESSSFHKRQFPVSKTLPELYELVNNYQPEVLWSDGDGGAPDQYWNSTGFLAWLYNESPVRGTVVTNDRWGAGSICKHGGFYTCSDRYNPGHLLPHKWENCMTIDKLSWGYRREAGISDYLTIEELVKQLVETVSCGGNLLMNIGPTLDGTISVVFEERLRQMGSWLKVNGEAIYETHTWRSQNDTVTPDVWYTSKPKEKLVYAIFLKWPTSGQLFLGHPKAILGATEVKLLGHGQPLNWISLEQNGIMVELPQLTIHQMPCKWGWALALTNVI
UniProt P29083, sequence (P29083 whole entry, looked up): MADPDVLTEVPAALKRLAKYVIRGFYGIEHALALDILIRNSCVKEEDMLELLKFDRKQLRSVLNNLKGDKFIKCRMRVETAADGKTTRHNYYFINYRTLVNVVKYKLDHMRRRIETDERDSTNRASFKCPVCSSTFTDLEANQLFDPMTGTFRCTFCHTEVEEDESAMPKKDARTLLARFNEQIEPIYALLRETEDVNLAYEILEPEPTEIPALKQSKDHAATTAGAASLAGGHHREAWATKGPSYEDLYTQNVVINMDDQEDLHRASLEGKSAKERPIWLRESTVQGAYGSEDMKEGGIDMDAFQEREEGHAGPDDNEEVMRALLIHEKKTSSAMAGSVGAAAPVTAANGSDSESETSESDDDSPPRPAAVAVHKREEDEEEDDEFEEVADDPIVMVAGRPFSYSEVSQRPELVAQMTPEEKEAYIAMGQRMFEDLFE
UniProt Q14C86, sequence (Q14C86 whole entry, looked up): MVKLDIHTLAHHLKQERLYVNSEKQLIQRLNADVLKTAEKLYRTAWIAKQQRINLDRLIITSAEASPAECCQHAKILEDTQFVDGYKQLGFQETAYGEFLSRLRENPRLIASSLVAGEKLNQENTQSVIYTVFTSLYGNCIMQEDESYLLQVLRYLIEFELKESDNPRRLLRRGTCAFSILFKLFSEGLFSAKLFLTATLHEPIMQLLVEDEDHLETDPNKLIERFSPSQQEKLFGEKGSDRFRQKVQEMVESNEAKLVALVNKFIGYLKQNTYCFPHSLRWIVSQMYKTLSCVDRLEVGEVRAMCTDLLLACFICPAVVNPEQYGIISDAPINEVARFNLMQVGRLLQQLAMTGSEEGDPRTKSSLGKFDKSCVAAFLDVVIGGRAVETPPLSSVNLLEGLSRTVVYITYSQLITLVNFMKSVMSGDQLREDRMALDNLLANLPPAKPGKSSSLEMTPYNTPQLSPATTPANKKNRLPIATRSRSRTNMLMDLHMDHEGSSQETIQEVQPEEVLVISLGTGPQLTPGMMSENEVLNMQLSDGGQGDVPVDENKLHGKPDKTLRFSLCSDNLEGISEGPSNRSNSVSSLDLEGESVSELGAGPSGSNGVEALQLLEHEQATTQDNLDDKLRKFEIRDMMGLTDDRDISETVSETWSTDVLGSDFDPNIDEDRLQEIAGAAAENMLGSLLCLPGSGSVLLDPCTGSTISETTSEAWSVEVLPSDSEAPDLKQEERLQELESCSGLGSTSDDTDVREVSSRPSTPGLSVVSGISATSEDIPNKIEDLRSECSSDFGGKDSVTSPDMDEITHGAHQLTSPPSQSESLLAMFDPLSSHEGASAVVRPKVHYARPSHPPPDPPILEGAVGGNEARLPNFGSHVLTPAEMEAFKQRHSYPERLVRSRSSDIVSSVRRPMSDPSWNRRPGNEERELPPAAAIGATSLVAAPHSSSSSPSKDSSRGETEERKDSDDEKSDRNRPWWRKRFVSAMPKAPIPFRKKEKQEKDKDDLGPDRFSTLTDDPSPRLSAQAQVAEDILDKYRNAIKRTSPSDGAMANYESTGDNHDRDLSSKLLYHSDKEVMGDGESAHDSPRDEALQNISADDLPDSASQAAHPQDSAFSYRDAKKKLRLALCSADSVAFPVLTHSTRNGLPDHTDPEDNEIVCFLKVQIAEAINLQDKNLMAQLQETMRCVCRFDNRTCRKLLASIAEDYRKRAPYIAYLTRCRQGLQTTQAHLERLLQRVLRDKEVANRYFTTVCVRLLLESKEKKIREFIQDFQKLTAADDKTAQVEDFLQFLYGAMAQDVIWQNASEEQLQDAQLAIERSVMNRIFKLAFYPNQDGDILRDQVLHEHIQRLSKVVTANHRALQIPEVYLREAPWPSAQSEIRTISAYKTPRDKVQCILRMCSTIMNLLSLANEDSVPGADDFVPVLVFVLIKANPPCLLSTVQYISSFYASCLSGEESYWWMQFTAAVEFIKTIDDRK
UniProt Q00403, sequence (Q00403 whole entry, looked up): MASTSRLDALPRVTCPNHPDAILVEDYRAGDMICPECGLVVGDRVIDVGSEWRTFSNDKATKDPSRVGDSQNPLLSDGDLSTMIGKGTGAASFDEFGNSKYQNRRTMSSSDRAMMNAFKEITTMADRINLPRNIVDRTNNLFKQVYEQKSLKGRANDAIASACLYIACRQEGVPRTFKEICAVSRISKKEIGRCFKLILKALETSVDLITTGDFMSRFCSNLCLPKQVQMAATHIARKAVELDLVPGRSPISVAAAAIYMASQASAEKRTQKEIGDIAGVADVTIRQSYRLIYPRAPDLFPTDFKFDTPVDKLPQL
UniProt Q8TEQ6, sequence (Q8TEQ6 whole entry, looked up): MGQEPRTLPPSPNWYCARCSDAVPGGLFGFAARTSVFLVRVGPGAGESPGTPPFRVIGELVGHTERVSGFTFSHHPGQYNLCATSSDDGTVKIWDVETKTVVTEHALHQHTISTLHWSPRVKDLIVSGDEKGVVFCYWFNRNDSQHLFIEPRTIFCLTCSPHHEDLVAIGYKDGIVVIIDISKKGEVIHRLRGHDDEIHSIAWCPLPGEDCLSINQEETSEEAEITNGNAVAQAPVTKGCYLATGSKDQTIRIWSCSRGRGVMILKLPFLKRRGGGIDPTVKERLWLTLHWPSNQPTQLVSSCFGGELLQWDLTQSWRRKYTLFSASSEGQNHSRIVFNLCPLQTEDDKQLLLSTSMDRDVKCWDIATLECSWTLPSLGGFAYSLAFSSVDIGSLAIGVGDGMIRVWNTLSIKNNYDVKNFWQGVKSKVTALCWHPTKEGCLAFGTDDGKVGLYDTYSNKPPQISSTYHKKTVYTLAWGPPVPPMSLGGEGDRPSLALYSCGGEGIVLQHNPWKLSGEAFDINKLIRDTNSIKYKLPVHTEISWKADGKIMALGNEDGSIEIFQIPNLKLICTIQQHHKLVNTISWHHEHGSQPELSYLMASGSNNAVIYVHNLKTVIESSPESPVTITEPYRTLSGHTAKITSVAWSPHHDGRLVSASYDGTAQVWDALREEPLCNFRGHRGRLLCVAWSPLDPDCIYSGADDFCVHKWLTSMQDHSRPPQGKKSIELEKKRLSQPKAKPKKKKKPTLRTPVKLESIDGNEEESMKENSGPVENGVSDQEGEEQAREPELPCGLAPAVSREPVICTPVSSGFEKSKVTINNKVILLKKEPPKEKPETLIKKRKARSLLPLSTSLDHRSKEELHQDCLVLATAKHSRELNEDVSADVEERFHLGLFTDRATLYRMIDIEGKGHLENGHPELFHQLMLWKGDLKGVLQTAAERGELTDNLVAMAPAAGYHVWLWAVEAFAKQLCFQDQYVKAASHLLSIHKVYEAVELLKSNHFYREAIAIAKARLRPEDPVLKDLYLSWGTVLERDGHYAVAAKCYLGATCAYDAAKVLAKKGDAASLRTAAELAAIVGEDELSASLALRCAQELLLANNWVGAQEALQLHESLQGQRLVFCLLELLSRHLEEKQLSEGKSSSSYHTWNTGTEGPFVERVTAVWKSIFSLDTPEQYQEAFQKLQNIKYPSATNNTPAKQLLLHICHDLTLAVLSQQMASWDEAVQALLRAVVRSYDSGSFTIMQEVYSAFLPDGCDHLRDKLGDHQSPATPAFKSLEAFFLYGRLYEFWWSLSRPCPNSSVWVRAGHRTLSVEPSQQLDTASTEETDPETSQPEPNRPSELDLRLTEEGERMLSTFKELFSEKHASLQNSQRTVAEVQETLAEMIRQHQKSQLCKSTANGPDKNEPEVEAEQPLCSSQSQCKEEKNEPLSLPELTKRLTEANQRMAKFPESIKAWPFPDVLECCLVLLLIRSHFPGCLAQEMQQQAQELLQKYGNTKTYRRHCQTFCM
UniProt Q53GQ0, sequence (Q53GQ0 whole entry, looked up): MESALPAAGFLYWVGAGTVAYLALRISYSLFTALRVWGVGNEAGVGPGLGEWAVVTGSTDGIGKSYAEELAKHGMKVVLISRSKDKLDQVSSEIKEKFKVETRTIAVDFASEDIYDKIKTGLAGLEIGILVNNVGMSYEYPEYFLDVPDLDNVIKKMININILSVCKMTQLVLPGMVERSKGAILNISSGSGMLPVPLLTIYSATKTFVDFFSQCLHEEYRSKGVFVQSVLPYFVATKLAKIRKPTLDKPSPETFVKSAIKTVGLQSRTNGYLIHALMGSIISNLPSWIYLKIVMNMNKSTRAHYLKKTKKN

Compound in this test: CC1=C(C=C(C=C1)NC(=O)C2=CC(=CC=C2)N(C)C)NC(=O)C3=CC=C(C=C3)O
In words: log2 fold change, soluble protein after heating vs DMSO (PISA); higher = thermal stabilisation; K562 cells, 10 uM, 30 min; active = over 0.2 and 3.5 SD of the protein, either way, in both replicates (recomputed). In short, it runs like this:
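K562 cells (2×10^6 cells/mL) were treated with 10 μM compound for 30 min, and aliquots were heated for 3 min over 48°C-58°C. Pooled aliquots were extracted in PBS with 0.5% NP-40 at 4°C, and the supernatant after 21,000xg for 90 min was measured by TMTpro 16plex LC-MS/MS with channel sums equalised. Reported thermal stability, relative to control samples and from duplicates, is a log2 fold change.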
In the case of GNB2 (UniProt P62879), the log2 fold change was 0.018.
As for GTF2B (UniProt Q00403), the log2 fold change is -0.092.
Regarding GTF2E1 (UniProt P29083), the log2 fold change was -0.057.
As for GPX4 (UniProt P36969), the log2 fold change was -0.068.
Turning to HMGB3 (UniProt O15347), the log2 fold change is 0.
The same measure for GAPVD1 isoform 6 (UniProt Q14C86): -0.041; for FNTB (UniProt P49356): -0.058.
As for FKBP4 (UniProt Q02790), the log2 fold change was -0.037.
For IFRD1 (UniProt O00458), the log2 fold change was 0.033.
For IFT80 isoform 3 (UniProt Q9P2H3), the log2 fold change is 0.038.
For the target IFI30 (UniProt P13284), the log2 fold change is 0.043.
Regarding GALNT1 (UniProt Q10472), the log2 fold change was 0.
As for FUBP3 (UniProt Q96I24), the log2 fold change is -0.018.
ICMT (UniProt O60725): the log2 fold change was -0.085.
Consider GCC2 (UniProt Q8IWJ2), for which the log2 fold change was -0.012.
As for HIC2 (UniProt Q96JB3), the log2 fold change was 0.028.
To HRC (UniProt P23327) belongs 0.031; to HSD17B12 (UniProt Q53GQ0), 0.032.
For the target HMGCR isoform 3 (UniProt P04035), the log2 fold change was -0.046.
Take GOLPH3 (UniProt Q9H4A6): the log2 fold change was -0.031.
Consider GEMIN5 (UniProt Q8TEQ6), for which the log2 fold change is -0.038.
For FUCA2 (UniProt Q9BTY2), the log2 fold change was 0.
Take HNRNPH1 (UniProt P31943): the log2 fold change was -0.044.
